PubChem BioAssay AID1159580 (chemical genetic matrix, 2015)
Several values for one entry are separate records, joined by “and”; a condition that tells them apart may be missing. Identical values can stand only once. In all, about 5,500 compounds went through this assay and about 2,000 (36%) were called active. About 18% were inconclusive and are not listed. Cut-off read from the data, not from the text of the source: active = normalized growth mostly below about 0.91 (no sharp cut-off); inconclusive = no clear call, values can overlap the other calls; inactive = mostly above about 0.92. The list shows a part of the results.

Experiment: chemical genetic growth profiling, strain panel (AID 1159580);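 note: tested at 20 µM; growth read once vehicle control cultures reached saturation at 30 °C; 1 = growth at the plate median or of vehicle wells; lower values mean less growth of the strain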
Conditions: S. cerevisiae deletion strains, growth OD

Measured: normalized growth

C[N+](C)(C)CCOP(=O)([O-])OP(=O)(O)OC[C@H]1OC(n2ccc(N)nc2=O)[C@H](O)[C@@H]1O (some centres not stated)
inactive: locus YAL013W, strain DEP1, hits give low values 0.99 | locus YAL021C, strain ccr4, hits give low values 1 | locus YAL026C, strain drs2, hits give low values 1 | locus YAL030W, strain snc1, hits give low values 0.991 | locus YBL061C, strain skt5, hits give low values 0.983 | locus YBR009C, strain hhf1, hits give low values 1.01 | locus YBR021W, strain FUR4, hits give low values 1.01 | locus YBR023C, strain chs3, hits give low values 0.987 | locus YBR171W, strain sec66, hits give low values 0.962 | locus YBR229C, strain ROT2, hits give low values 1 | locus YBR231C, strain swc5, hits give low values 0.976 | locus YBR279W, strain paf1, hits give low values 0.992 | locus YCL011C, strain gbp2, hits give low values 0.998 | locus YCL016C, strain dcc1, hits give low values 1.01 | locus YCL029C, strain bik1, hits give low values 0.999 | locus YCL061C, strain MRC1, hits give low values 0.972 | locus YCL069W, strain vba3, hits give low values 0.975 | locus YCR088W, strain abp1, hits give low values 0.98 | locus YDL005C, strain med2, hits give low values 0.977 | locus YDL035C, strain GPR1, hits give low values 0.993 | locus YDL040C, strain nat1, hits give low values 0.979 | locus YDL074C, strain BRE1, hits give low values 0.972 | locus YDL101C, strain DUN1, hits give low values 0.999 | locus YDL134C, strain PPH21, hits give low values 1.01 | locus YDL185W, strain tfp1, hits give low values 0.992 | locus YDL192W, strain arf1, hits give low values 1.01 | locus YDR001C, strain nth1, hits give low values 0.978 | locus YDR069C, strain doa4, hits give low values 0.976 | locus YDR101C, strain arx1, hits give low values 0.989 | locus YDR137W, strain rgp1, hits give low values 0.991 | locus YDR150W, strain NUM1, hits give low values 1 | locus YDR159W, strain sac3, hits give low values 1 | locus YDR162C, strain NBP2, hits give low values 0.981 | locus YDR195W, strain ref2 0.94 | locus YDR297W, strain sur2, hits give low values 0.989 | locus YDR318W, strain mcm21, hits give low values 1.01 | locus YDR334W, strain swr1, hits give low values 0.974 | locus YDR335W, strain msn5, hits give low values 0.991 | locus YDR388W, hits give low values 1 | locus YDR392W, strain spt3, hits give low values 1.05 | locus YDR502C, strain sam2, hits give low values 0.995 | locus YEL003W, strain gim4, hits give low values 0.986 | locus YEL037C, strain rad23, hits give low values 0.976 | locus YEL061C, strain CIN8 (second series), hits give low values 0.971 | locus YEL061C, strain CIN8, hits give low values 0.996 | locus YER015W, strain faa2, hits give low values 1 | locus YER016W, strain bim1, hits give low values 0.985 | locus YER110C, hits give low values 1 | locus YER111C, strain swi4, hits give low values 0.978 | locus YER155C, strain BEM2 (second series), hits give low values 0.98 | locus YER155C, strain BEM2, hits give low values 0.995 | locus YER167W, strain BCK2, hits give low values 1.02 | locus YFR010W, strain ubp6, hits give low values 0.974 | locus YGL078C, strain dbp3, hits give low values 0.998 | locus YGL086W, strain mad1, hits give low values 1.01 | locus YGL167C, strain pmr1, hits give low values 0.973 | locus YGL173C, strain kem1, hits give low values 0.983 | locus YGL227W, strain vid30, hits give low values 0.973 | locus YGL240W, strain doc1, hits give low values 0.969 | locus YGL248W, strain PDE1, hits give low values 1.02 | locus YGL253W, strain hxk2, hits give low values 0.993 | locus YGR078C, strain PAC10, hits give low values 0.997 | locus YGR135W, strain pre9, hits give low values 0.987 | locus YGR229C, strain SMI1, hits give low values 0.98 | locus YGR252W, strain gcn5, hits give low values 1.02 | locus YHR013C, strain ard1, hits give low values 0.969 | locus YHR027C, strain rpn1, hits give low values 0.992 | locus YHR030C, strain SLT2, hits give low values 0.998 and 1 | locus YHR079C, strain IRE1 (second series), hits give low values 1.01 | locus YHR079C, strain IRE1, hits give low values 1.01 | locus YHR094C, strain hxt1, hits give low values 0.997 | locus YHR129C, strain ARP1, hits give low values 1.01 | locus YHR142W, strain chs7, hits give low values 0.98 | locus YHR200W, strain rpn10, hits give low values 1 | locus YIL066C, strain RNR3, hits give low values 0.995 | locus YIL073C, strain SPO22, hits give low values 1.06 | locus YIL125W, strain kgd1, hits give low values 1 | locus YIR030C, strain dcg1, hits give low values 0.999 | locus YJL092W, strain hpr5, hits give low values 0.974 | locus YJL095W, strain BCK1 (second series), hits give low values 0.99 | locus YJL095W, strain BCK1, hits give low values 0.987 and 0.994 | locus YJL115W, strain asf1, hits give low values 0.977 | locus YJL129C, strain trk1, hits give low values 0.99 | locus YJL134W, strain LCB3, hits give low values 1 | locus YJL154C, strain vps35, hits give low values 0.981 | locus YJL164C, strain tpk1, hits give low values 1 | locus YJL166W, strain qcr8, hits give low values 0.963 | locus YJL168C, strain set2, hits give low values 1 | locus YJL187C, strain SWE1 (second series), hits give low values 1 | locus YJL187C, strain SWE1, hits give low values 0.993 | locus YJR043C, strain POL32, hits give low values 1.02 | locus YJR066W, strain TOR1, hits give low values 0.952
